In the library only some 1.9% were active in any assay of this set; here they are far more common.
N-glyco inh – blocks N-linked glycosylation in D54 reporter cells; D54 ERlucT glycosylation luciferase reporter, 24 h; percent of 100 nM tunicamycin response; reporter increase, % at 12.5 µM; 360,000 tested, 0.23% active; AID 588692;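 active = mean luciferase reporter signal, scaled so untreated is 0 and the glycosylation-blocking control 100, at or above a set limit in every replicate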;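 note: luciferase carries N-glycosylation sites so blocking glycosylation raises the light; 0% = median of neutral control wells and 100% = median of 100 nM tunicamycin wells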
Vif imaging – blocks HIV Vif function; HEK293T cells, Vif self-association by quenched fluorescence, imaging, 24 h; inhibition, % at 7.49 µM; AID 602346; 340,000 tested, 0.35% active; in the data active = inhibition above about 50%, passing the limit was not always enough
NSD2 inh – inhibitors of human histone methyltransferase NSD2; AID 743445; 310,000 tested, 0.54% active; O96028; NSD2 peptide methylation, AlphaScreen, 120 min; inhibition, % at 12.5 µM
DSG3 Ab inh – blocks pemphigus antibody binding to human desmoglein-3 | P32926 | DSG3-coupled beads, scFv-anti-DSG3-GFP binding, flow cytometry; stronger effect = lower value | binding (percent of control), % at 10 µM | 310,000 tested, 0.48% active | AID 588358;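 active = binding more than 3 SD below its plate's average and above zero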;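 note: hits lower antibody fragment binding to DSG3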
ATG4B inh – inhibitors of human ATG4B cysteine protease; Q9Y4P1; ATG4B cleavage of LC3-PLA2, NBD-HPC fluorescence, 1 h; inhibition, % at 8.33 µM; 340,000 tested, 0.51% active; in the data active = inhibition above about 40%
CaV13 ICDI inh – Disruptors of the CACNA1D IQ motif to Ca2+-dependent inactivation inhibitor domain association, primary screening, Förster resonance energy transfer in intact living …; HEK cells, CFP/YFP FRET ICDI-IQ, plate reader, 10 min; percent FRET-ratio fall versus neutral wells; inhibition, % at 12.3 µM; 340,000 tested, 0.098% active;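 active = mean replicate inhibition of at least 30% and at least 1% of replicates passing that level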;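 note: 0% = median of the neutral control wells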
ATG4B conf – confirmation of human ATG4B inhibitors | shares compounds with ATG4B inh | ATG4B protease fluorescent substrate cleavage assay | inhibition, % at 8.33 µM | 320 tested, 92% active | AID 504757; in the data active = inhibition above about 39%
PLA2 counter – PLA2 (human) inhibition in ATG4B counter-screen; shares compounds with ATG4B inh; purified PLA2, NBD-C6-HPC fluorescence, 45 min; inhibition, % at 8.33 µM; 1,600 tested, 66% active
An asterisk follows results filed as active; . = no result given. Cut-off read from the data, not from the text of the source, unless noted: active = inhibition above about 50%; inactive = the rest.

SMILES	N-glyco inh	Vif imaging	NSD2 inh	DSG3 Ab inh	ATG4B inh	CaV13 ICDI inh	PLA2 counter	others
Cn1cc(/C=N/NC(=O)c2cc3cc(Br)ccc3o2)c2ccccc21	-1	4	22	101	-9	-20	.
Cc1cc(C)cc(Nc2ccc(C(=O)O)cc2[N+](=O)[O-])c1	-1	-3	.	102	-3	-4	.
Cc1ccccc1CSCC(=O)Nc1ccccc1-c1ccccc1	-2	-8	-5	106	51*	-16	59*
COc1cc(-c2nnc(SCc3c(F)cccc3Cl)o2)cc(OC)c1OC	-2	-9	.	121	42*	.	57*
O=C(C1CCN(c2ncnc3c2nc2n3CCCCC2)CC1)N1CCN(c2ccccc2F)CC1	-2	-3	5	106	13	-3	.
COC(=O)c1c(NC(=O)C2Cc3ccccc3C(=O)O2)sc2c1CCCC2 (stereo not drawn)	4	-14	50	86	49*	0	29	ATG4B conf=83*
COc1ccc(N=Cc2nc(-c3ccco3)oc2O)cc1	2	6	1	.	-1	-5	.
Cc1ccc2c(c1)[nH]c1c(N3CCN(Cc4ccccc4)CC3)ncnc12	9	-18	0	122	62*	-5	79*
CCSc1n[nH]c2nc3c(c(=O)n12)C1(CCCCC1)Cc1ccccc1-3	0	-1	-1	86	22	4	.
COc1ccc(OC)c(/C=N/Nc2nc(C)cc(=O)[nH]2)c1	1	5	-5	111	-3	-5	.
Cc1cccc(C)c1N1CCN(C(=O)Nc2ccc3c(c2)OCCO3)CC1	-7	-6	.	.	44*	-3	63*
COc1ccc(-n2cccc2/C=C2\C(=N)N3N=C(c4ccco4)SC3=NC2=O)cc1	-1	-2	18	84	40*	-5	38	ATG4B conf=49*
C/C(=N/NC(=O)c1ccc(-c2ccccc2)cc1)c1cc(O)cc(O)c1	3	-10	-1	106	-19	-4	.
Cc1ccc2nc(C)cc(C(=O)NC3CCCCCC3)c2c1	0	6	1	97	-1	-3	.
C=CCn1c(-c2ccc(OC)cc2)nc2ccccc21	-1	1	-3	95	-4	-5	.
O=C1/C(=C\c2cc([N+](=O)[O-])ccc2O)SC(=S)N1Cc1ccc(Cl)cc1	-1	-14	2	96	52*	-31	51*
COCc1ccc(C(=O)N2CCCC(Nc3ccc(C(C)C)cc3)C2)s1 (stereo not drawn)	0	-8	17	117	72*	-7	76*
CC(C)(C)c1ccc(C(=O)C2CCCN(C(=O)c3ccccn3)C2)cc1 (stereo not drawn)	-4	-7	4	107	43*	-2	43	ATG4B conf=81*
CS(=O)(=O)c1ccc2nc(N)sc2c1	1	7	5	100	-16	-4	.
O=C(c1ccc(OC2CCN(C/C=C/c3ccc(F)cc3)CC2)cc1)N1CCCC1	-6	-5	5	104	42*	-3	48	ATG4B conf=64*
CCc1ccc(NC(=O)c2cc(S(=O)(=O)N3CCCC3)c[nH]2)cc1	-1	1	.	98	-15	.	.
O=C(O)CNS(=O)(=O)c1ccc(C2CCCCC2)cc1	0	0	1	98	5	-5	.
Cn1c(CCN2CCCCC2)nc2cc([N+](=O)[O-])ccc21	-5	-4	.	101	-2	-7	.
Cc1c(Cl)cccc1NC(=S)NCC1COc2ccccc2O1 (stereo not drawn)	-3	-6	-4	98	88*	11	89*
